About 410 targets per protein were measured; listed, in parts, are those with the strongest signals and a random draw of the rest.
Key:
Assay in all cases: glycan array binding signal (z-score within array); higher = stronger binding
[1] = test system: GlcNAc(b1-3)[GlcNAc(b1-4)][GlcNAc(b1-6)]GlcNAc; settings: glycan notation: IUPAC condensed, linker removed
Summary of the method: (§1)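 Negative Z-scores can be read as non-binding. The Z-score is calculated within each array and then averaged across arrays of one protein sequence at different concentrations or buffers and across linkers. Arrays, 3228 in all, were curated from the Consortium for Functional Glycomics database and kept only where the protein sequence was available.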

[2] = test system: GlcNAc(b1-4)[GlcNAc(b1-6)]GalNAc; settings: glycan notation: IUPAC condensed, linker removed
Summary of the method: as §1

[3] = test system: GlcNAc(b1-3)[GlcNAc(b1-6)]Gal(b1-4)GlcNAc; settings: glycan notation: IUPAC condensed, linker removed
Summary of the method: as §1

[4] = test system: GlcNAc(b1-4)GlcNAc(b1-4)GlcNAc(b1-4)GlcNAc(b1-4)GlcNAc(b1-4)GlcNAc; settings: glycan notation: IUPAC condensed, linker removed
Summary of the method: as §1

[5] = test system: GlcNAc(b1-4)GlcNAc(b1-4)GlcNAc(b1-4)GlcNAc(b1-4)GlcNAc; settings: glycan notation: IUPAC condensed, linker removed; mutation: D138V, E140I
Summary of the method: as §1

Kdn(a2-3)Gal(b1-3)GlcNAc = settings: glycan notation: IUPAC condensed, linker removed
Summary of the method: as §1

[6] = test system: GlcNAc(b1-6)Gal(b1-4)GlcNAc; settings: glycan notation: IUPAC condensed, linker removed
Summary of the method: as §1

[7] = test system: GlcNAc6S(b1-3)Gal(b1-4)GlcNAc; settings: glycan notation: IUPAC condensed, linker removed
Summary of the method: as §1

Sequence of CHT (Homo sapiens) (chain, as listed by the source): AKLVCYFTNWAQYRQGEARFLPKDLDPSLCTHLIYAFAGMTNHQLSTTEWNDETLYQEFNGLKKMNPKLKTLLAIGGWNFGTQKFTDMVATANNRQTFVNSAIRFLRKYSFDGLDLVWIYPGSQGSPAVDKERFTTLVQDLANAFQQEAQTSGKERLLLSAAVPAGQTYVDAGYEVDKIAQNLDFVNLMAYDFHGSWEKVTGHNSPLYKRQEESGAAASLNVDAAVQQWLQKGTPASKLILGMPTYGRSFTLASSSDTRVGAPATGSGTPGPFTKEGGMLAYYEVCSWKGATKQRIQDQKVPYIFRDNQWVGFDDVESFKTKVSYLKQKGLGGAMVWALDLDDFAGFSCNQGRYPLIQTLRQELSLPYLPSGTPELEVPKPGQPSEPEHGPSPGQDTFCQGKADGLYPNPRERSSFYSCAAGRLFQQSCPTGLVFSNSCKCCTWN
Sequence of PILRa (Mus musculus), Q2YSF3 (Q2YSF3 entry or part of it): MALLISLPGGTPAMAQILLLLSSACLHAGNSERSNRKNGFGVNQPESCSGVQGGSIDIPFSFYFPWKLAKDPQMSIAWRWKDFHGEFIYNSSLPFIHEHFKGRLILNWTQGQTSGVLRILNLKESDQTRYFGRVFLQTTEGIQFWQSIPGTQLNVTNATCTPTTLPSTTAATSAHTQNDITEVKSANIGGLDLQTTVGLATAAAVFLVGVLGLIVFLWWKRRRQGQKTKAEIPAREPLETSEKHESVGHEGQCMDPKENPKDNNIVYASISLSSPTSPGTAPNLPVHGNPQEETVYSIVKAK
Sequence of C3b (Homo sapiens), P01024 (P01024 23-667): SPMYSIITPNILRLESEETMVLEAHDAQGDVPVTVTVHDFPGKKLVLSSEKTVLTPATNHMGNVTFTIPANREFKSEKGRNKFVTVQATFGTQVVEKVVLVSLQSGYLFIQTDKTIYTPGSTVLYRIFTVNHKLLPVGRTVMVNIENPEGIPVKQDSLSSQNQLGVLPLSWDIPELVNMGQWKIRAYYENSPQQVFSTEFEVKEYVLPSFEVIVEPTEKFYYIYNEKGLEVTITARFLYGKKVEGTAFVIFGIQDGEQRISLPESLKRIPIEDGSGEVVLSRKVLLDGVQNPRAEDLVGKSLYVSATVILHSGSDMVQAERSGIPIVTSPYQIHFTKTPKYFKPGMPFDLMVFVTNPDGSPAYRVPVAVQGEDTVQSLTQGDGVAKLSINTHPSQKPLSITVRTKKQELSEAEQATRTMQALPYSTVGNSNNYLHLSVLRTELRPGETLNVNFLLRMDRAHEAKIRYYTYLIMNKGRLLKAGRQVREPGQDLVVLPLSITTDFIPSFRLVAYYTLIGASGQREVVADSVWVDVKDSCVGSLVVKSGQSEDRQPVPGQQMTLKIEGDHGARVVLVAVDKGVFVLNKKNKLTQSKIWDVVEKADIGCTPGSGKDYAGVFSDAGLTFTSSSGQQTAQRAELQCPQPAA
Sequence of CHI3L1 (Homo sapiens), P36222 (P36222 whole entry): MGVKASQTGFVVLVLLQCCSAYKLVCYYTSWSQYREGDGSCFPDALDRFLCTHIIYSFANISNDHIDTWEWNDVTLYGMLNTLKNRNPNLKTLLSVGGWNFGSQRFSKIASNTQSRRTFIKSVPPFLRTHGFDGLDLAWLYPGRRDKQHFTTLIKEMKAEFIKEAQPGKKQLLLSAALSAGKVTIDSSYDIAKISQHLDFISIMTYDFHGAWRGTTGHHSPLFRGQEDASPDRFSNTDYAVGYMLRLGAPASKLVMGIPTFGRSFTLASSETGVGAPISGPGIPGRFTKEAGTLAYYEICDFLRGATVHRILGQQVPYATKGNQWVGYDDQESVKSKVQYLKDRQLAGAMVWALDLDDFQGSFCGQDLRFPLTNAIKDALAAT
Sequence of Aggrecan (Rattus norvegicus), NP_071526 (chain, as listed by the source): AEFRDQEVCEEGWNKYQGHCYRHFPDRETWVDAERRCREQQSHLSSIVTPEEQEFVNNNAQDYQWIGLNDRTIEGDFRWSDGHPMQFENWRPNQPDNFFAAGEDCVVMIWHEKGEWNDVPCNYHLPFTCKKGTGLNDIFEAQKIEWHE
Sequence of SRLC (Mus musculus), Q8VIF6 (Q8VIF6 other isoform, or with tags, fused parts or gaps): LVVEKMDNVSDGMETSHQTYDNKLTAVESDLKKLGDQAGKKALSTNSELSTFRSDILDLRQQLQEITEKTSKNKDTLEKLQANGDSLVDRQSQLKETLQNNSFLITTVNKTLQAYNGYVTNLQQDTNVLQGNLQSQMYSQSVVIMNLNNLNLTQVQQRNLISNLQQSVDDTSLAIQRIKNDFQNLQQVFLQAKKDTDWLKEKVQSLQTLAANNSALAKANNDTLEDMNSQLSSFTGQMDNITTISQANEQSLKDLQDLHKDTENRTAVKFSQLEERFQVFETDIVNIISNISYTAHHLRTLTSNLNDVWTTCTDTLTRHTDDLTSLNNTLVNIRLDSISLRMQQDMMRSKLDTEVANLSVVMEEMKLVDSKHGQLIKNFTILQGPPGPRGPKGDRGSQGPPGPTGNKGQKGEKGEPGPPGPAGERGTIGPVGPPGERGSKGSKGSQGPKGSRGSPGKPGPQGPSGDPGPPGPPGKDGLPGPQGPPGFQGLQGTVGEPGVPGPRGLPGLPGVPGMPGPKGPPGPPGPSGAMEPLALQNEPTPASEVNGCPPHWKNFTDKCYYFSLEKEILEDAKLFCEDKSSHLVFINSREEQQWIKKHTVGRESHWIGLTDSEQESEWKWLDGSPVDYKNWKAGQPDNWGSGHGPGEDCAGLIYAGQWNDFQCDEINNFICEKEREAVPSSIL
Sequence of Avaren (Actinomycete K97) (chain, as listed by the source): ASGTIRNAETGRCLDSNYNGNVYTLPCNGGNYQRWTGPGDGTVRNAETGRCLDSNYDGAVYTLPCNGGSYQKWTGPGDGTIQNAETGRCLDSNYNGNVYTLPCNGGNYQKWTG

## C3b (Homo sapiens), P01024
[1]
  glycan array binding signal (z-score): 7.72
[2]
  glycan array binding signal (z-score): 2.75

## Avaren (Actinomycete K97)
[3]
  glycan array binding signal (z-score): -0.108

## MpAFP RI GFP (Marinomonas primoryensis)
[4]
  glycan array binding signal (z-score): -0.527

## CHI3L1 (Homo sapiens), P36222
[4]
  glycan array binding signal (z-score): 15.6

## CHT (Homo sapiens)
[4]; mutation: D138V, E140I
  glycan array binding signal (z-score): 11.9
[5]
  glycan array binding signal (z-score): 8.66
Kdn(a2-3)Gal(b1-3)GlcNAc; mutation: D138V, E140I
  glycan array binding signal (z-score): -0.105

## Aggrecan (Rattus norvegicus), NP_071526
[2]
  glycan array binding signal (z-score): 0.018

## Siglec-8 (Homo sapiens), Q9NYZ4
[2]; mutation: R125K
  glycan array binding signal (z-score): -0.467

## PILRa (Mus musculus), Q2YSF3
[6]
  glycan array binding signal (z-score): -0.314
[7]
  glycan array binding signal (z-score): 0.098

## SRLC (Mus musculus), Q8VIF6
Kdn(a2-3)Gal(b1-3)GlcNAc
  glycan array binding signal (z-score): -0.229

## HARE (Homo sapiens), Q8WWQ8
Kdn(a2-3)Gal(b1-3)GlcNAc
  glycan array binding signal (z-score): -0.646
